# From ChEMBL document CHEMBL3433997, “St. Jude Leishmania screening dataset” (2016)
# Key:
# Format in all cases: functional
# [1] = biological target: Solute carrier family 2, facilitated glucose transporter member 1 (Homo sapiens) (UniProt P11166); assay: ST_JUDE_LEISH: Cytotoxicity at 2uM final concentration against transgenic Leishmania Mexicana promastigotes LmGLUT1 that are glucose transport deficient and complemented with the human glucose transporter GLUT1. Activity is measured by DNA content using SYBR green in vitro
# Solute carrier family 2, facilitated glucose transporter member 1 (Homo sapiens), sequence (P11166 whole entry): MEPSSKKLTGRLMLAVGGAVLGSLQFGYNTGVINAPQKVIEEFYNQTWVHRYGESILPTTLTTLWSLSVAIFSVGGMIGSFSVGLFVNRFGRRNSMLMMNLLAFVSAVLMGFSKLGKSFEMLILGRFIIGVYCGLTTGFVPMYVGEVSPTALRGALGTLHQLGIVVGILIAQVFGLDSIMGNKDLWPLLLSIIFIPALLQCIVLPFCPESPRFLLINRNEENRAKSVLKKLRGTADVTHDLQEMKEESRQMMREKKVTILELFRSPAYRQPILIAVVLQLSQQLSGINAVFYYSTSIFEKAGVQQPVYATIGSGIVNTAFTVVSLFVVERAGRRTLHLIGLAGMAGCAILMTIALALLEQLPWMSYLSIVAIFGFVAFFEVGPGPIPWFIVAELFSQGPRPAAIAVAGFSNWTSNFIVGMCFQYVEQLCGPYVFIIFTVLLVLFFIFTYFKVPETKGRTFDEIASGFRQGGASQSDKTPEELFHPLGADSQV
# [2] = biological target: Hexose transporter 1 (Plasmodium falciparum) (UniProt O97467); assay: ST_JUDE_LEISH: Cytotoxicity at 2uM final concentration against transgenic Leishmania Mexicana promastigotes LmPfHT that are glucose transport deficient and complemented with the Plasmodium falciparum hexose transporter. Activity is measured by DNA content using SYBR green in vitro
# [3] = biological target: Glucose transporter (Leishmania mexicana) (UniProt O61059); assay: ST_JUDE_LEISH: Cytotoxicity at 2uM final concentration against transgenic Leishmania Mexicana promastigotes LmGT2 that are glucose transport deficient and complemented with the L. Mexicana glucose transporter 2. Activity is measured by DNA content using SYBR green in vitro
smiles,measurement,setting,value
Cc1ccc2nc(C)cc(NC(=O)Nc3ccc(N(C)C)cc3)c2c1,inhibition,[1],7.58%
same,inhibition,[2],5.69%
same,inhibition,[3],7.68%
Cc1cc(Nc2cc(Cl)cc(Cl)c2)nc(N)n1,inhibition,[1],9.89%
same,inhibition,[2],10.2%
same,inhibition,[3],6.94%
CC(C)(C)c1ccc(CN2CCCCC(NC(=O)c3cc(-c4cccc(Cl)c4)cs3)C2)cc1 (stereo unspecified),inhibition,[1],-0.16%
same,inhibition,[2],-0.87%
same,inhibition,[3],-6.21%
OC1CCCN(Cc2ccc(-c3cccc(-c4nc5cc(F)ccc5[nH]4)c3)cc2)C1 (stereo unspecified),inhibition,[1],7.7%
same,inhibition,[2],7.1%
same,inhibition,[3],5.69%
O=C(Nc1ccc(Cl)cc1)c1cc(Cl)ccc1NC(=O)C1(c2ccc(Cl)cc2)CCCC1,inhibition,[1],-0.07%
same,inhibition,[2],2.74%
same,inhibition,[3],1.43%
COc1cc2c(cc1OCCN1CCC(N3CCCCC3)CC1)N(C(=O)/C=C/c1ccccc1Cl)CC2,inhibition,[1],0.24%
same,inhibition,[2],1.79%
same,inhibition,[3],1.83%
N=C(N)Nc1nc(-c2cccc(NC(=O)NCC(c3ccccc3)c3ccccc3)c2)cs1,inhibition,[1],0.2%
same,inhibition,[2],2.14%
same,inhibition,[3],0.5%
COc1ccc2c(CCNc3nc(SC)ncc3C(=O)NCCc3ccc(F)cc3)c[nH]c2c1,inhibition,[1],2.09%
same,inhibition,[2],0.58%
same,inhibition,[3],1.11%
COc1ccc(Nc2ncc3c(-c4cccc(NC(=O)Cc5ccncc5)c4)c[nH]c3n2)cc1OC,inhibition,[1],-0.87%
same,inhibition,[2],-1.41%
same,inhibition,[3],-1%
COc1ccc(CNCc2cccc(-c3cccc(-c4nc5cccc(C)c5[nH]4)c3)c2)cc1,inhibition,[1],9.14%
same,inhibition,[2],8.38%
same,inhibition,[3],7.72%
CCN(CC)CCN(CCN(CC)CC)c1ccc2c(c1)Sc1c(Cl)ccc(Cl)c1S2,inhibition,[1],1.42%
same,inhibition,[2],6.29%
same,inhibition,[3],3.91%
O=C(CC1NC(=O)c2ccccc21)Nc1ccc(-c2cccc(-c3nc4cc(C(F)(F)F)ccc4[nH]3)c2)cc1 (stereo unspecified),inhibition,[1],1.2%
same,inhibition,[2],2.78%
same,inhibition,[3],0.79%
